Source: PubChem BioAssay (EPA / NIEHS)
Results filed as inconclusive are left out. The source made the active and inactive calls. Rule for the calls, unless noted: active = hit-call score of the fitted dose curve at least 0.9, where 1 is the maximum; inconclusive = response in the unintended direction; inactive = score below 0.9.

Experiments:
[1] = read-out: Cytochrome P450 2B6 (Homo sapiens) (UniProt P20813); assay: CLD_CYP2B6_6hr: CellzDirect (CLD) Gene Expression Assay for xenobiotic metabolism (CYP2B6) at 6 hours (AID 2283677);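 note: actives raise CYP2B6 transcript above DMSO baseline so AC50 marks an inducer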
Procedure, shortened: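 Primary human hepatocytes dosed with chemicals at multiple concentrations, vehicle 0.2% DMSO; CYP2B6 mRNA induction measured 6 h after dosing by quantitative nuclease protection assay with chemiluminescence, gain of signal fitted relative to DMSO.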

[2] = CCTE_Padilla_ZF_144hpf_TERATOSCORE: (Legacy) CCTE's 144 Hour Post-fertilization zebrafish Assay Teratoscore, Padilla Lab (AID 2283679; active = hit-call score of the fitted dose curve at least 0.9, where 1 is the maximum; inactive = score below 0.9;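 for AC50: zebrafish embryos with chorions exposed by immersion from 6-8 hpf to 5 dpf with daily renewal; teratogenicity score from eye scoring of death hatching and malformations at 144 hpf; higher score means more developmental defects relative to DMSO baseline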)
Procedure, shortened: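 Larvae scored by eye at 144 hpf for death, hatching and malformations after a day in clean Hanks'. Before that, daily-renewed exposure at 80 uM (0.4% DMSO, 26C) from roughly 6-8 hpf through 5 dpf, 4 embryos per chemical.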

[3] = read-out: Glyceraldehyde-3-phosphate dehydrogenase (Homo sapiens) (UniProt P04406); assay: CLD_GAPDH_6hr: CellzDirect (CLD) Gene Expression Assay for Baseline Control (Glyceraldehyde 3-phosphate dehydrogenase) at 6 hours (AID 2283681);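 note: active means increased signal relative to DMSO vehicle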
Procedure, shortened: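 Primary human hepatocytes from two donor preparations, dosed at multiple concentrations with 0.2% DMSO vehicle; GAPDH mRNA measured 6 h after dosing by chemiluminescent quantitative nuclease protection assay (qNPA) on denatured lysates. Serves as background control; cytotoxicity annotated by morphology.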

[4] = read-out: xenobiotic metabolism (CYP1A2), CYP1A2 (gene 1544); assay: CLD_CYP1A2_24hr: CellzDirect (CLD) Gene Expression Assay for xenobiotic metabolism (CYP1A2) at 24 hours (AID 2283683)
Procedure, shortened: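 Primary human hepatocytes from two donor preparations dosed daily with multiple concentrations of chemical, 0.2% DMSO vehicle. CYP1A2 mRNA at 24 h quantified by qNPA chemiluminescence; gain of signal analyzed relative to DMSO. Cytotoxicity flagged by phase-contrast morphology.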

[5] = read-out: ABC Transporter (ABCB1), ABCB1 (gene 5243); assay: CLD_ABCB1_24hr: CellzDirect (CLD) Gene Expression Assay for ABC Transporter (ABCB1) at 24 hours (AID 2283684);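 for AC50: potency for increase in ABCB1 mRNA relative to DMSO vehicle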
Procedure, shortened: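 Primary human hepatocytes, two donor preparations, dosed daily with fresh solutions; vehicle 0.2% DMSO; harvested at 24 h. ABCB1 mRNA measured by quantitative nuclease protection assay (chemiluminescence); morphology-based cytotoxicity annotated.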

[6] = read-out: Broad substrate specificity ATP-binding cassette transporter ABCG2 (Homo sapiens) (UniProt Q9UNQ0); assay: CLD_ABCG2_24hr: CellzDirect (CLD) Gene Expression Assay for ABC Transporter (ABCG2) at 24 hours (AID 2283685);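 for AC50: AC50 is for induction meaning signal gain over DMSO vehicle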
Procedure, shortened: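 Primary human hepatocytes were dosed daily with ToxCast chemicals at multiple concentrations (vehicle 0.2% DMSO). ABCG2 mRNA was measured at 24 h by qNPA chemiluminescence; induction was scored as gain of signal versus DMSO.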

[7] = read-out: Cytochrome P450 3A4 (Homo sapiens) (UniProt P08684); assay: CLD_CYP3A4_24hr: CellzDirect (CLD) Gene Expression Assay for xenobiotic metabolism (CYP3A4) at 24 hours (AID 2283689)
Procedure, shortened: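 Primary human hepatocytes from two donors dosed daily with fresh compound for two days, 0.2% DMSO vehicle. CYP3A4 mRNA at 24 hr by qNPA chemiluminescence; gain-of-signal fit versus DMSO, cytotoxicity flagged by morphology.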

[8] = read-out: alkyl and aryl transferase (GSTA2), GSTA2 (gene 2939); assay: CLD_GSTA2_24hr: CellzDirect (CLD) Gene Expression Assay for alkyl and aryl transferase (GSTA2) at 24 hours (AID 2283693)
Procedure, shortened: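 Primary human hepatocytes (two donor preparations) dosed daily for two days with chemicals at multiple concentrations (vehicle 0.2% DMSO); GSTA2 mRNA at 24 h measured by qNPA chemiluminescence, gain-of-signal versus DMSO.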

[9] = read-out: sulfotransferase (SULT2A), SULT2A1 (gene 6822); assay: CLD_SULT2A_24hr: CellzDirect (CLD) Gene Expression Assay for sulfotransferase (SULT2A) at 24 hours (AID 2283694);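 for AC50: potency for increased SULT2A1 mRNA level as induction over DMSO baseline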
Procedure, shortened: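 Primary human hepatocytes from two donor preparations were dosed daily with fresh solutions, vehicle 0.2% DMSO. At 24 h, lysates went to quantitative nuclease protection (qNPA) with S1 digestion and chemiluminescent readout. Cytotoxicity was annotated from phase-contrast morphology.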

[10] = read-out: glucuronosyltransferase (UGT1A1), UGT1A1 (gene 54658); assay: CLD_UGT1A1_24hr: CellzDirect (CLD) Gene Expression Assay for glucuronosyltransferase (UGT1A1) at 24 hours (AID 2283696)
Procedure, shortened: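 Primary human hepatocytes from two donor preparations were dosed (0.2% DMSO vehicle) and harvested at 24 h; UGT1A1 mRNA induction was quantified by chemiluminescent qNPA, fitted as gain relative to DMSO.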

[11] = read-out: Cytochrome P450 3A4 (Homo sapiens) (UniProt P08684); assay: CLD_CYP3A4_48hr: CellzDirect (CLD) Gene Expression Assay for xenobiotic metabolism (CYP3A4) at 48 hours (AID 2283698)
Procedure, shortened: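 Primary human hepatocytes from two donor preparations dosed daily for two days with multiple chemical concentrations, 0.2% DMSO vehicle. CYP3A4 mRNA at 48 h by quantitative nuclease protection assay, chemiluminescence, positive fit versus DMSO; cytotoxicity flagged morphologically.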

[12] = read-out: Cytochrome P450 3A4 (Homo sapiens) (UniProt P08684); assay: CLD_CYP3A4_6hr: CellzDirect (CLD) Gene Expression Assay for xenobiotic metabolism (CYP3A4) at 6 hours (AID 2283680)
Procedure, shortened: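 Primary human hepatocytes (two donor preparations) dosed; CYP3A4 mRNA harvested at 6 h and quantified by qNPA chemiluminescence. Gain of signal fitted against 0.2% DMSO vehicle; cytotoxicity flagged by phase-contrast morphology.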

[13] = read-out: Cytochrome P450 2C19 (Homo sapiens) (UniProt P33261); assay: CLD_CYP2C19_24hr: CellzDirect (CLD) Gene Expression Assay for xenobiotic metabolism (CYP2C19) at 24 hours (AID 2283687);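 note: activity means mRNA induction above DMSO vehicle baseline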
Procedure, shortened: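 Primary human hepatocytes (two donor preparations) dosed daily with fresh test chemical in 0.2% DMSO vehicle; CYP2C19 mRNA induction measured at 24 h by quantitative nuclease protection assay with chemiluminescence, fitted for gain of signal versus DMSO.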

[14] = read-out: organic anion transporter (SLCO1B1), SLCO1B1 (gene 10599); assay: CLD_SLCO1B1_24hr: CellzDirect (CLD) Gene Expression Assay for organic anion transporter (SLCO1B1) at 24 hours (AID 2283690)
Procedure, shortened: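 Primary human hepatocytes (two donor preparations) dosed daily for two days with chemicals at multiple concentrations, 0.2% DMSO vehicle. SLCO1B1 mRNA at 24 h measured by qNPA chemiluminescence; induction fitted relative to DMSO.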

[15] = read-out: Glyceraldehyde-3-phosphate dehydrogenase (Homo sapiens) (UniProt P04406); assay: CLD_GAPDH_24hr: CellzDirect (CLD) Gene Expression Assay for Baseline Control (Glyceraldehyde 3-phosphate dehydrogenase) at 24 hours (AID 2283692)
Procedure, shortened: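 Primary human hepatocytes (two donor preparations) dosed daily for two days, 0.2% DMSO vehicle; GAPDH mRNA measured at 24 h by qNPA chemiluminescence as a background control, gain-of-signal fitted against DMSO.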

[16] = read-out: ABC Transporter (ABCB1), ABCB1 (gene 5243); assay: CLD_ABCB1_48hr: CellzDirect (CLD) Gene Expression Assay for ABC Transporter (ABCB1) at 48 hours (AID 2283695)
Procedure, shortened: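 Primary human hepatocytes from two donor preparations dosed daily on two consecutive days with 0.2% DMSO vehicle. Harvest at 48 h. ABCB1 mRNA quantified by qNPA with chemiluminescence and fitted for gain of signal versus DMSO.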

[17] = read-out: Cytochrome P450 2B6 (Homo sapiens) (UniProt P20813); assay: CLD_CYP2B6_24hr: CellzDirect (CLD) Gene Expression Assay for xenobiotic metabolism (CYP2B6) at 24 hours (AID 2283686)
Procedure, shortened: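 Primary human hepatocytes dosed daily for two days with fresh solutions, harvested at 24 hours; mRNA induction quantified by qNPA chemiluminescence, gain of signal vs 0.2% DMSO vehicle. Cytotoxicity annotated from phase-contrast morphology.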

[18] = read-out: Cytochrome P450 2C9 (Homo sapiens) (UniProt P11712); assay: CLD_CYP2C9_24hr: CellzDirect (CLD) Gene Expression Assay for xenobiotic metabolism (CYP2C9) at 24 hours (AID 2283688)
Procedure, shortened: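 Primary human hepatocytes from two donor preparations, dosed daily for two days at multiple concentrations; vehicle 0.2% DMSO. CYP2C9 mRNA induction at 24 h measured by qNPA chemiluminescence relative to DMSO; cytotoxicity annotated from morphology.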

[19] = CLD_ACTIN_6hr: CellzDirect (CLD) Gene Expression Assay for Baseline Control (Actin) at 6 hours (AID 2283676);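 note: active means increased actin mRNA relative to DMSO vehicle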
Procedure, shortened: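 Primary human hepatocytes dosed with fresh chemical solutions (vehicle 0.2% DMSO), harvested at 6 h. Actin mRNA quantified by quantitative nuclease protection assay with chemiluminescent read-out, as background control relative to DMSO.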

Measured: AC50

Chain of Cytochrome P450 2C19 (Homo sapiens) (P33261 whole entry, looked up): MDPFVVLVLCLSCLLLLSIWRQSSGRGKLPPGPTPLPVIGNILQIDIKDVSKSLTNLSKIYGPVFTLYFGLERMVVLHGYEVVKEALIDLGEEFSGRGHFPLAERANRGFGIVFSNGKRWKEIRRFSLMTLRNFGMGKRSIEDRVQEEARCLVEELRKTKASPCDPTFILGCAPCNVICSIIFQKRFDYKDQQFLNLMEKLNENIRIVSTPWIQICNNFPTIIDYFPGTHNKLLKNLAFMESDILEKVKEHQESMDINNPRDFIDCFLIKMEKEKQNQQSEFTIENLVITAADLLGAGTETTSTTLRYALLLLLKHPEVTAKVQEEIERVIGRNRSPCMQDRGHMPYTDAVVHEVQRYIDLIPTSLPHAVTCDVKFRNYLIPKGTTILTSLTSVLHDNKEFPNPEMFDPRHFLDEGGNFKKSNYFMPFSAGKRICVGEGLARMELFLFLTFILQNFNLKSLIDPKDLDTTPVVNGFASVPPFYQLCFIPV
Chain of Cytochrome P450 3A4 (Homo sapiens) (P08684 whole entry, looked up): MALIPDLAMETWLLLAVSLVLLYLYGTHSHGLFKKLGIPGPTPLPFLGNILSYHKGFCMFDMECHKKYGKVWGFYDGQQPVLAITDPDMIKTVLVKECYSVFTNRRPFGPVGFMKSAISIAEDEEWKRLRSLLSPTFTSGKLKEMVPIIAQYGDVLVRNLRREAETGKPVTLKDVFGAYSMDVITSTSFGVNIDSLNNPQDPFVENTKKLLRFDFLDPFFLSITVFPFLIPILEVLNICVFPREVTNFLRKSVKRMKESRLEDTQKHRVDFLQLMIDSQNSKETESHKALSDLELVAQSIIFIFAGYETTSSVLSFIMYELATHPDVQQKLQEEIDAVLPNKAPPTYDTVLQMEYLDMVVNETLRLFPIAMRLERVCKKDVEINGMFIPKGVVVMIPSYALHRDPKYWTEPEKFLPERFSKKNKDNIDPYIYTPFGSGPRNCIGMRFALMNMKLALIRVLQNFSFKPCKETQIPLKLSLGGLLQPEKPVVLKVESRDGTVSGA
Chain of Broad substrate specificity ATP-binding cassette transporter ABCG2 (Homo sapiens) (Q9UNQ0 whole entry, looked up): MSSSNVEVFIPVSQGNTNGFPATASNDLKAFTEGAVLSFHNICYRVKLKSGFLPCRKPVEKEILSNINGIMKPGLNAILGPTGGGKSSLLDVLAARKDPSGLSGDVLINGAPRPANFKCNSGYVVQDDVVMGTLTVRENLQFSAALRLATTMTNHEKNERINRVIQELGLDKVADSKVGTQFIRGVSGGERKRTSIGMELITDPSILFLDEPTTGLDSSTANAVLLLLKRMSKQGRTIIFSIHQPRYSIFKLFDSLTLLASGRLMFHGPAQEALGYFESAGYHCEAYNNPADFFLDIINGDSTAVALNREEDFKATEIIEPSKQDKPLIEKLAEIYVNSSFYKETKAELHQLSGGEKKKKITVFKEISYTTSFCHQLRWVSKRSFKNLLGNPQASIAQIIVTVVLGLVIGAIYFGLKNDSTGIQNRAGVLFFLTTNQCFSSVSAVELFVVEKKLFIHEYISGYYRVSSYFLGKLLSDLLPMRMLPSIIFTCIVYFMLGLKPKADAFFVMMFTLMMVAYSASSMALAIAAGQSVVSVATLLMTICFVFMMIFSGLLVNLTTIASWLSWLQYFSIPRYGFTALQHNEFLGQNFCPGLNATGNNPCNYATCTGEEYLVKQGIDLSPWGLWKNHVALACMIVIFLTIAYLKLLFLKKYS
Chain of Glyceraldehyde-3-phosphate dehydrogenase (Homo sapiens) (P04406 whole entry, looked up): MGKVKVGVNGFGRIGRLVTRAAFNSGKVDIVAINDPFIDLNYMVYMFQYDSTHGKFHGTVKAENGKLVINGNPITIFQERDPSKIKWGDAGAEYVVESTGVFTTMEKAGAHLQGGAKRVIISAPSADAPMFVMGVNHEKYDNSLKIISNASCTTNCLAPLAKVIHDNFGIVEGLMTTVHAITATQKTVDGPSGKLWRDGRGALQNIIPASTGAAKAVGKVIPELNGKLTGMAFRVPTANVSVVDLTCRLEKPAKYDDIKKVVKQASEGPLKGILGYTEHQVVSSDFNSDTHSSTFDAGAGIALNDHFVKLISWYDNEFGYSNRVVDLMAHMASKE

C[Si](Cn1cncn1)(c1ccc(F)cc1)c1ccc(F)cc1
active: [1] 32.4 µM | [2] 9.34 µM | [4] 1.89 µM | [5] 4.51 µM | [7] 1.89 µM | [9] 20 µM | [11] 0.536 µM
inactive: [3] | [6] | [8] | [10]

CN(C)NC(=O)CCC(=O)O
not listed: [1] | [8] | [9] | [10] | [11] | [17] | [18] | [19]
inactive: all other assays above

CCOP(=S)(OCC)OC(Cl)C(Cl)(Cl)Cl (stereo not drawn)
active: [2] 4.82 µM | [12] 10.5 µM | [4] 15.5 µM | [17] 0.201 µM | [7] 6.19 µM
inactive: [3] | [5] | [6] | [18] | [14] | [15] | [8] | [9]

Cc1ccn2nc(S(=O)(=O)Nc3c(F)cccc3F)nc2n1
not listed: [1] | [8] | [10] | [11] | [14] | [15] | [16] | [19]
inactive: all other assays above

O=c1ccc(=O)[nH][nH]1
inactive: [2] | [12] | [3] | [4] | [5] | [6] | [18] | [14] | [15] | [16]

CCCOCC(=Nc1ccc(Cl)cc1C(F)(F)F)n1ccnc1
inactive: [12] | [3] | [15] | [8]
active: [2] 2.07 µM | [4] 1.89 µM | [5] 32 µM | [6] 20 µM | [7] 1.9 µM

CC(C)=CC1C(C(=O)OCN2C(=O)C3=C(CCCC3)C2=O)C1(C)C (stereo not drawn)
inactive: [12] | [3] | [4] | [6] | [18] | [14] | [15] | [9]
active: [1] 5.94 µM | [2] 12.3 µM | [7] 4.28 µM

CCC(CC)Nc1c([N+](=O)[O-])cc(C)c(C)c1[N+](=O)[O-]
inactive: [3] | [13] | [18] | [8] | [9]
active: [1] 3.47 µM | [2] 24.2 µM | [4] 33.4 µM

CCOP(=S)(Oc1cnc(C(C)(C)C)nc1)OC(C)C (stereo not drawn)
inactive: [3] | [5] | [6] | [18] | [8] | [9]
active: [2] 16.8 µM | [12] 1.89 µM | [4] 6.43 µM | [17] 2.05 µM | [7] 0.464 µM | [11] 0.383 µM

CC(=NC#N)N(C)Cc1ccc(Cl)nc1
not listed: [1] | [4] | [8] | [11] | [13] | [15] | [16] | [17]
inactive: all other assays above

CSc1nnc(C(C)(C)C)c(=O)n1N
active: [4] 20 µM | [17] 20 µM | [7] 4.88 µM
inactive: [2] | [12] | [3] | [5] | [6] | [15] | [8] | [9]

CON=C(C(=O)OC)c1ccccc1CON=C(C)c1cccc(C(F)(F)F)c1
inactive: [12] | [4] | [5] | [6] | [18] | [8] | [9] | [10]
active: [1] 10.2 µM | [2] 0.208 µM | [7] 15.6 µM

C#CCC1=C(C)C(OC(=O)C2C(C=C(C)C)C2(C)C)CC1=O (stereo not drawn)
active: [2] 2.76 µM | [12] 2.84 µM | [4] 20 µM | [7] 4.64 µM
inactive: [3] | [5] | [6] | [18] | [14] | [15] | [8] | [9]

O=[N+]([O-])c1cc(C(F)(F)F)c(Cl)c([N+](=O)[O-])c1Nc1ncc(C(F)(F)F)cc1Cl
active: [2] 0.994 µM | [4] 0.508 µM
inactive: [1] | [12] | [3] | [17] | [7]

CC(C1CC1)C(O)(Cn1cncn1)c1ccc(Cl)cc1 (stereo not drawn)
inactive: [3] | [5] | [14] | [8] | [9]
active: [1] 1.28 µM | [2] 57.6 µM | [4] 4.89 µM | [17] 4.02 µM | [7] 3.78 µM | [11] 20 µM

Nc1nc(N)nc(NC2CC2)n1
not listed: [10] | [11] | [12] | [13] | [16]
inactive: all other assays above
